Experimental data from ChEMBL document CHEMBL1961873, “Compounds: GSK PKIS; Assays: Nanosyn kinase panel” (2012).

Legend:
[1] = target: Platelet-derived growth factor receptor beta (Homo sapiens) (UniProt P09619); conditions: at 1 µM;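 note: each value is a mean percent inhibition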
[2] = target: Tyrosine-protein kinase FRK (Homo sapiens) (UniProt P42685); conditions: at 0.1 µM
[3] = target: Tyrosine-protein kinase FRK (Homo sapiens) (UniProt P42685); conditions: at 1 µM
[4] = target: Protein-tyrosine kinase 2-beta (Homo sapiens) (UniProt Q14289); conditions: at 0.1 µM
Chain of Protein-tyrosine kinase 2-beta (Homo sapiens) (Q14289 whole entry, looked up): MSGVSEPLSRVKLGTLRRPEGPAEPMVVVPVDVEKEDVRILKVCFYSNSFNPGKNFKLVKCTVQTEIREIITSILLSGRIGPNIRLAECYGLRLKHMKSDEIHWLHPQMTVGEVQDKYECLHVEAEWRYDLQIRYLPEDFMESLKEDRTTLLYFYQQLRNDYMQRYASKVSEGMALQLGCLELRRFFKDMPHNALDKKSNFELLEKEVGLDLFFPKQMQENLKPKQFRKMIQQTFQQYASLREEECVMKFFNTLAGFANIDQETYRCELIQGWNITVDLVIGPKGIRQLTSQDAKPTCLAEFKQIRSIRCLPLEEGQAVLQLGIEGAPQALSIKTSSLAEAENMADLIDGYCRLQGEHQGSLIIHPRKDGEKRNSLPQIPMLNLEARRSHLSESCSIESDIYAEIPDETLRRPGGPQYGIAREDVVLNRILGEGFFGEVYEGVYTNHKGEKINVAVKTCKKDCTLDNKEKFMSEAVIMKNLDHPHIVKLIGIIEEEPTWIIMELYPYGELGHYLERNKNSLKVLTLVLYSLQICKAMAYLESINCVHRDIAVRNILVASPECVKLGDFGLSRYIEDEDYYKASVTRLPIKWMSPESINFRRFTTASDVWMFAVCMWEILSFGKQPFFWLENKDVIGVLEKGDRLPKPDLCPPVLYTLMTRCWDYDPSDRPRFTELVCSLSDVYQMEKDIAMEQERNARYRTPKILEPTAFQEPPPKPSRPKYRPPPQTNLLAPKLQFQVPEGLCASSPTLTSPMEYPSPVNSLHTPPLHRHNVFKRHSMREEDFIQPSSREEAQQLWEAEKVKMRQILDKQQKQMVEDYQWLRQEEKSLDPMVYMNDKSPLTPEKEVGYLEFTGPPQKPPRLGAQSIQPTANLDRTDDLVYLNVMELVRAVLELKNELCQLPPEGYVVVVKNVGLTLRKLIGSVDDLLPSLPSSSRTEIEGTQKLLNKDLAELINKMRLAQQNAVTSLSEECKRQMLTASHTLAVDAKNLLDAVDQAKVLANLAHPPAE

[5] = target: Protein-tyrosine kinase 2-beta (Homo sapiens) (UniProt Q14289); conditions: at 1 µM
[6] = target: Proto-oncogene tyrosine-protein kinase receptor Ret (Homo sapiens) (UniProt P07949); conditions: at 0.1 µM
Chain of Proto-oncogene tyrosine-protein kinase receptor Ret (Homo sapiens) (P07949 whole entry): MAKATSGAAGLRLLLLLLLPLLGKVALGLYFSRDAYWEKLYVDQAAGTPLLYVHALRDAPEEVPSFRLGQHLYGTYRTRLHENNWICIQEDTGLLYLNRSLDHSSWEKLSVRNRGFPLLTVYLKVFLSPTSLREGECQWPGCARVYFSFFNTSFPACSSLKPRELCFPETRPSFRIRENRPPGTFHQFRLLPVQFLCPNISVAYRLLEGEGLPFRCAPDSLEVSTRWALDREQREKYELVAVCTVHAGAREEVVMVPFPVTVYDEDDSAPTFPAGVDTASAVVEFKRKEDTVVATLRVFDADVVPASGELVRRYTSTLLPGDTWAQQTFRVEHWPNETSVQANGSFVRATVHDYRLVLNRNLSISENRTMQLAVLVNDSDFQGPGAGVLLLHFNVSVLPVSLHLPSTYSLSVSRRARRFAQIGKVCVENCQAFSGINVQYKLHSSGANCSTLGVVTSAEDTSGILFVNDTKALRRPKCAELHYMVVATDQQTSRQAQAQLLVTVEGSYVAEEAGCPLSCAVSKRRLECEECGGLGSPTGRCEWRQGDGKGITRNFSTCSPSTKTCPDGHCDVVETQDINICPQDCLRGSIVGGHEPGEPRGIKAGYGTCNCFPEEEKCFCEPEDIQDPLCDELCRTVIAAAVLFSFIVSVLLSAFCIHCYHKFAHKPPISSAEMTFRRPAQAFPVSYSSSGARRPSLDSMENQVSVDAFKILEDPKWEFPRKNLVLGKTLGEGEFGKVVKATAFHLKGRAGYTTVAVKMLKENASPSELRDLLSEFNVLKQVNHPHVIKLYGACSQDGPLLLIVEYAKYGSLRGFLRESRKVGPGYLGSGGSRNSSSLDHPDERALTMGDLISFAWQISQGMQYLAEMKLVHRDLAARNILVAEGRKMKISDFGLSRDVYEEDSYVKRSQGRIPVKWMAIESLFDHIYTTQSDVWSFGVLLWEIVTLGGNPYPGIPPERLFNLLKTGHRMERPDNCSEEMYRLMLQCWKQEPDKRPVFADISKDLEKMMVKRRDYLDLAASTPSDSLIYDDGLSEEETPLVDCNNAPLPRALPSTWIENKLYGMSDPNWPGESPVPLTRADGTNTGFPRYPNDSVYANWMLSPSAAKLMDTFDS

[7] = target: Proto-oncogene tyrosine-protein kinase receptor Ret (Homo sapiens) (UniProt P07949); conditions: at 1 µM
[8] = system: Proto-oncogene tyrosine-protein kinase receptor Ret (Homo sapiens), P07949 [V804L]; conditions: at 0.1 µM
Chain of Proto-oncogene tyrosine-protein kinase receptor Ret (Homo sapiens), P07949 [V804L] (P07949 whole entry V804L): as the sequence (P07949 whole entry) above, with V804L counted along it

[9] = system: Proto-oncogene tyrosine-protein kinase receptor Ret (Homo sapiens), P07949 [V804L]; conditions: at 1 µM
[10] = system: Proto-oncogene tyrosine-protein kinase receptor Ret (Homo sapiens), P07949 [Y791F]; conditions: at 0.1 µM
Chain of Proto-oncogene tyrosine-protein kinase receptor Ret (Homo sapiens), P07949 [Y791F] (P07949 whole entry Y791F): as the sequence (P07949 whole entry) above, with Y791F counted along it

[11] = system: Proto-oncogene tyrosine-protein kinase receptor Ret (Homo sapiens), P07949 [Y791F]; conditions: at 1 µM
[12] = target: Macrophage-stimulating protein receptor (Homo sapiens) (UniProt Q04912); conditions: at 0.1 µM
[13] = target: Macrophage-stimulating protein receptor (Homo sapiens) (UniProt Q04912); conditions: at 1 µM
[14] = target: Proto-oncogene tyrosine-protein kinase ROS (Homo sapiens) (UniProt P08922); conditions: at 0.1 µM
[15] = target: Proto-oncogene tyrosine-protein kinase Src (Homo sapiens) (UniProt P12931); conditions: at 0.1 µM
Chain of Proto-oncogene tyrosine-protein kinase Src (Homo sapiens) (P12931 2-536 limits assumed): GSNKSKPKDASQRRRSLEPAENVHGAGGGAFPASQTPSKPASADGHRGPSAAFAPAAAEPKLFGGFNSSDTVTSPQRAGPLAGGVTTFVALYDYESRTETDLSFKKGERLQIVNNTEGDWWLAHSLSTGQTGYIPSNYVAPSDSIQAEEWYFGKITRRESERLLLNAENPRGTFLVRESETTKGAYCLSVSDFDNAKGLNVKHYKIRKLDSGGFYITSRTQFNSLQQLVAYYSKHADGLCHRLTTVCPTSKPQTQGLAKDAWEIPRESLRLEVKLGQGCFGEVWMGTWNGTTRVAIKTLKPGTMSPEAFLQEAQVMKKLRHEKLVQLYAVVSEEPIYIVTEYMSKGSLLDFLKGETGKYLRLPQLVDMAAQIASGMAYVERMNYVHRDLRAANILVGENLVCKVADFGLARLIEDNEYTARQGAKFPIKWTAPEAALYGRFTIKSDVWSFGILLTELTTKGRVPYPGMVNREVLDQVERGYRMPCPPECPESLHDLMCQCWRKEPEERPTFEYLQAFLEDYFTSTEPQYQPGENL

[16] = target: Proto-oncogene tyrosine-protein kinase Src (Homo sapiens) (UniProt P12931); conditions: at 1 µM
[17] = target: Tyrosine-protein kinase Srms (Homo sapiens) (UniProt Q9H3Y6); conditions: at 0.1 µM
Chain of Tyrosine-protein kinase Srms (Homo sapiens) (Q9H3Y6 whole entry): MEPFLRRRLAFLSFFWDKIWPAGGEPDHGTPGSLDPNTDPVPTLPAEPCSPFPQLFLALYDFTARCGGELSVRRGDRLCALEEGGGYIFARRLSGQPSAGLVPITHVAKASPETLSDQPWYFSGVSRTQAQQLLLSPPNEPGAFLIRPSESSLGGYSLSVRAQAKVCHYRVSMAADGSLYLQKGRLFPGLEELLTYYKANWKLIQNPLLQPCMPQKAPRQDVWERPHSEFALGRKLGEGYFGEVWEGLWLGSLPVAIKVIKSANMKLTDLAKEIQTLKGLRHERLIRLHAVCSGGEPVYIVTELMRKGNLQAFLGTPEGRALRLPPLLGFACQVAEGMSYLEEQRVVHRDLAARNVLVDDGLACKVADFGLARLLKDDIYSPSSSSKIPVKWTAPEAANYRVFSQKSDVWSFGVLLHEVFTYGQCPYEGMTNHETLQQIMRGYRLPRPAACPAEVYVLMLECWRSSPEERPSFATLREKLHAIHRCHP

[18] = target: Tyrosine-protein kinase Srms (Homo sapiens) (UniProt Q9H3Y6); conditions: at 1 µM
[19] = target: Tyrosine-protein kinase SYK (Homo sapiens) (UniProt P43405); conditions: at 0.1 µM;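 note: reported percentages are mean inhibition values for SYK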
[20] = target: Proto-oncogene tyrosine-protein kinase ROS (Homo sapiens) (UniProt P08922); conditions: at 1 µM

Chain of Tyrosine-protein kinase FRK (Homo sapiens) (P42685 whole entry): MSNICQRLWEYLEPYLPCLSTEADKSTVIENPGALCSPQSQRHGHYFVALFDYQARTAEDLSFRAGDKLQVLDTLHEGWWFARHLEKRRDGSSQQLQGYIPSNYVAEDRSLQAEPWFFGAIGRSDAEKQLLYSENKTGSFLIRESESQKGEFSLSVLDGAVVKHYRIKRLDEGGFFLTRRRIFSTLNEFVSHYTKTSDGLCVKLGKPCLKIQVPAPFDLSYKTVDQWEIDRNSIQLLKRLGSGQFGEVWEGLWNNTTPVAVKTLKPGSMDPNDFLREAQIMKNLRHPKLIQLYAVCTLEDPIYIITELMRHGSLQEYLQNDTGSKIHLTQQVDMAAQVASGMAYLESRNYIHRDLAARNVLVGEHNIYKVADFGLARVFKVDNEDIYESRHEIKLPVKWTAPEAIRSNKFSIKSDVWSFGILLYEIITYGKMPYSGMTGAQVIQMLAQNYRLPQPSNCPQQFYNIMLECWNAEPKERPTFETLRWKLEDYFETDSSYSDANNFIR
Chain of Platelet-derived growth factor receptor beta (Homo sapiens) (P09619 whole entry): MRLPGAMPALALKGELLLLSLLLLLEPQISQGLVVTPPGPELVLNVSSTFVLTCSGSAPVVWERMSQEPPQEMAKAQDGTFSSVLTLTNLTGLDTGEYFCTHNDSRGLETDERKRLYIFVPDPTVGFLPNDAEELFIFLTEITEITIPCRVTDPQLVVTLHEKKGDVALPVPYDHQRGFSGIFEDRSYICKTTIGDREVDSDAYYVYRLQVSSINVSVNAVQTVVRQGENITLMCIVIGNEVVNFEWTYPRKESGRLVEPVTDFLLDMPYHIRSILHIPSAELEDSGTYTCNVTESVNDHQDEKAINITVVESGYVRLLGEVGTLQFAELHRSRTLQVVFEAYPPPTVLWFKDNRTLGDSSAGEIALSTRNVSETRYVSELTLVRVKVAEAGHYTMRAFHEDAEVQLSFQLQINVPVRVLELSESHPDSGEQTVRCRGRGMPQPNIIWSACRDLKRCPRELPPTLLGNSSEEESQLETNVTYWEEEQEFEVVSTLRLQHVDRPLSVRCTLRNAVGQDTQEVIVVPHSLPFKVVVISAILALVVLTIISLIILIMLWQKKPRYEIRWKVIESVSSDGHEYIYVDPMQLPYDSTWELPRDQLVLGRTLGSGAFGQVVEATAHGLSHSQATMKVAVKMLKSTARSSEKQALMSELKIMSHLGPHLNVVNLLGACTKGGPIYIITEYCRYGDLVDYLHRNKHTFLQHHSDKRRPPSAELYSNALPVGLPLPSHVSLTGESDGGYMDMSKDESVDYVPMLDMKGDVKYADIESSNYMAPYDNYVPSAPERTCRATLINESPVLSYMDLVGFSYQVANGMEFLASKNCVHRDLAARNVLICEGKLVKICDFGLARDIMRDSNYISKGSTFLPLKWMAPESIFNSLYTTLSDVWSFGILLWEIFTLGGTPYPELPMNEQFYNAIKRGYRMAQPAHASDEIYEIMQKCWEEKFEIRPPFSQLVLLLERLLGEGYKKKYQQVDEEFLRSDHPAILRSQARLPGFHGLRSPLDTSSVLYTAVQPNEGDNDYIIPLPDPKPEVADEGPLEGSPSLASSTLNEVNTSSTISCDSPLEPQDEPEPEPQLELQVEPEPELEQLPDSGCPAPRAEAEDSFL

| Compound | inhibition [1] [%] | inhibition [2] [%] | inhibition [3] [%] | inhibition [4] [%] | inhibition [5] [%] | inhibition [6] [%] | inhibition [7] [%] | inhibition [8] [%] | inhibition [9] [%] | inhibition [10] [%] | inhibition [11] [%] | inhibition [12] [%] | inhibition [13] [%] | inhibition [14] [%] | inhibition [15] [%] | inhibition [16] [%] | inhibition [17] [%] | inhibition [18] [%] | inhibition [19] [%] | inhibition [20] [%] |
| --- | --- | --- | --- | --- | --- | --- | --- | --- | --- | --- | --- | --- | --- | --- | --- | --- | --- | --- | --- | --- |
| c1ccc(Cc2nc3ccc(Nc4ncnc5ccccc45)cc3[nH]2)cc1 | 14.8 | 2.62 | 0.81 | 2.62 | 13.4 | 4.63 | 9.44 | 2.59 | 9.82 | 3.35 | 6.8 | 4.08 | 5.82 | 4.22 | 0.79 | 12.8 | -1.79 | -2.82 | 8.94 |  |
| ON=C1CCc2cc(-c3nc(C4CCNCC4)[nH]c3-c3ccncc3)ccc21 | 23.3 | 2.38 | -1.06 | 1.86 | 1.17 | 1.22 | 7.25 | 6.18 | -3.85 | 1.94 | 8.46 | -6.87 | 1.8 | 1.07 | 2.03 | 0.66 | 0 | -2.67 | 2.82 | 2.47 |
| Nc1nccc(-c2c(-c3ccc(F)cc3)nn3cc(C(F)(F)F)ccc23)n1 | 2.13 | -1.38 | 1.04 |  |  | 2.76 | -0.03 | 0.95 | 0.97 | -0.45 | 3.56 | 1.05 | -2.78 | 4.58 | 1.35 | 1.39 | 0.31 | -1.94 | -0.75 | 2.24 |
| O=C(Nc1ccc(Oc2ccc3[nH]c(NC(=O)c4ccco4)nc3c2)cc1)Nc1cc(C(F)(F)F)ccc1F | 58.3 | 0.19 | 2.9 | 0.95 | 12.9 | 77.7 | 84.2 | 45.6 | 75.7 | 50.9 | 82.3 | -2.7 | 17.2 | 0.05 | 7.67 | 37 | 3.74 | -0.11 | 1.01 | 11.1 |
| COc1cccc(-n2nc(C)c3c(N/N=C(\C)c4ccncc4)ncnc32)c1 | 5.79 | 0.1 | -0.17 | 1.44 | 8.6 | -0.76 | 0.88 | 1.04 | 1.23 | 2.73 | 5.78 | -3.77 | -0.1 | 2.71 | 2.45 | 3.26 | 0.84 | 2.72 | 1.37 | 4.49 |
| c1ccc(Nc2ncc(-c3ccccc3)o2)cc1 | 36 | 3.95 | 4.95 | 10.4 | 14.3 | 6.9 | 9.61 | 2.13 | 6.39 | 5.1 | 11.5 | 8.13 | 9.16 | 7.47 | 9.27 | 14.3 | 0.17 | 2.19 | 1.8 | 5.92 |
| NS(=O)(=O)c1ccc(-c2cc3ccncc3cc2OCc2ccccc2)cc1 | 8.53 | 2 | 1.07 | 7.81 | 13.4 | 2.04 | 8.69 | 2.23 | 5.47 | 5.72 | 8.79 | 3.44 | 8.77 | 5.03 | -0.21 | 6.83 | 0.62 | 1.62 | 2.96 | 11 |
| CN(c1ccc(NC(=O)Nc2ccc(OC(F)(F)F)cc2)cc1)c1ccnc(Nc2cccc(S(N)(=O)=O)c2)n1 | 82.1 | 5.62 | 40.9 | 5.52 | 59 | 79.8 | 72 | 53.8 | 86.4 | 67.4 | 92.1 | 54.3 | 90.5 | 15.2 | 41.9 | 86.5 | 0.09 | 14.3 | -1.49 | 66.9 |
| Cc1cc(O)cc(C)c1/C=C/c1cncc(C(=O)N(C)C)c1 | 10 | -0.14 | 1.73 | 5.04 | 3.05 | 8.48 | 11.8 | 6.64 | 9.06 | 8.23 | 11.9 | 4.1 | 11 | 3.04 | 1.66 | 7.43 | 0.98 | 1.27 | -1.67 | 7.84 |
| N#Cc1c(NC(=O)c2ccccc2F)sc2c1CCCC2 | 3.62 | -0.85 | -1.09 |  | -8.67 | -2 | 3.21 | 0.24 | 2.29 | -0.3 | 1.78 | -0.97 | -3.33 | 1.04 | -4.11 | -4.48 | 2.55 | 1.79 | 0.7 | 0.32 |
| CCn1c(-c2nonc2N)nc2c(C#CC(C)(C)O)nc(OCCNC)cc21 | 24.2 | 3.46 | 3.09 | 8.7 | 10.6 | 8.91 | 23.6 | 2.4 | 4.07 | 7.43 | 28.9 | 6.88 |  | 6.88 | 8.38 | 11.9 | -1.55 | -2.34 | 1.27 | 6.96 |
| CCS(=O)(=O)c1ccc(OC)c(Nc2ncc(-c3cccc(OC)c3)o2)c1 | 74.8 | 4.05 | 26.9 | 6.52 | 10.9 | 21.9 | 68.5 | 7.11 | 44.1 | 22.6 | 67.1 | 3.89 | 3.42 | 9.78 | 30.7 | 79.4 | 2.74 | 30.6 | -0.11 | 43.3 |
| CN(C)c1cc2c(Nc3ccc4c(cnn4Cc4ccccc4)c3)ncnc2cn1 | 7.75 | 1.92 | 2.5 | 4.48 | 5.1 | 1.87 | 13.6 | 3.56 | 0.35 | 5.78 | 34.4 | 1.53 | 0.62 | 2.34 | 3.91 | 13.1 | -0.2 | 1.29 | 0.89 | 2.03 |
| NS(=O)(=O)c1ccc(NC=C2C(=O)Nc3ccc4ncsc4c32)cc1 | 89.8 | 4.28 | 4.47 | 21.8 | 66.8 | 47.7 | 79.9 | 59 | 78.3 | 46.1 | 72.4 | 10.4 | 56.3 | 17.3 | 14.2 | 61.9 | -1.05 | 0.07 | -8.02 | 36.8 |
| COc1cc2ncnc(Nc3ccc4c(cnn4Cc4ccccc4)c3)c2cc1OC | 6.26 | 1.94 | 6.16 | 6.05 | 9.57 | 8.77 | 28.6 | 3.73 | 9.3 | 9.71 | 40 | 3.2 | 2.02 | 6.51 | 10.1 | 41.8 | 0.35 | 4.63 | 4.44 | 4.63 |
| NS(=O)(=O)c1ccc(N/N=C2\C(=O)Nc3ccc(Cl)cc32)cc1 | 36.7 | 1.76 | 1.45 | 6.41 | 14 | -0.09 | 14.5 | 8.27 | 41.6 | 2.06 | 22.3 | 3.12 |  | 4.68 | -2.96 | 14.1 | 0.76 | 0.2 | -0.57 | 4.73 |
| CCn1c(-c2nonc2N)nc2ccc(F)cc21 | 4.28 | 2.61 | 1.89 |  |  | 6.24 | 5.07 | 3.33 | 15.8 | 6.33 | 11.3 | 0.5 | 6.19 | 5.7 | 4.3 | 9.9 | -2.63 | -0.49 | 3.17 | 8.6 |
